This is a sample that favours compounds with a hit; in the whole collection about 6% have one here.
D1 ag: agonists of human D1 dopamine receptor. P21728. activation, % at 2 µM. AID 504660. 360,000 compounds, 1% hits. HEK293 T-REx D1 cells, calcium flux, agonist mode; in the data active = activation above about 30%
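Agonism was scored from calcium flux recorded over 180 s (1 read/s) after pintool compound addition, following a 10-cycle baseline. Cells were inducible force-coupled HEK293 TREx D1, plated overnight at 30 C and loaded with no-wash calcium dye.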
D1 antag: antagonists of human D1 dopamine receptor; HEK293 TREx D1 cells, calcium flux, dopamine EC80; active compounds read low; P21728; activity change, negative = inhibition, % at 10 µM; 360,000 compounds, 3.2% hits; AID 504652; in the data active = activity change below about -30%
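Calcium flux readout: force-coupled, inducible Hek293 Trex D1 line, cells induced overnight at 30 C with tetracycline, dye-loaded 30–90 min at RT. Antagonism scored against EC80 dopamine challenge given 180 s after compound.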
D3 antag: blocks the human D3 dopamine receptor; 360,000 compounds, 2.5% hits; D3R cells, DiscoveRx beta-arrestin luminescence, antagonist mode; active compounds read low; max response, negative = inhibition, %; P35462; AID 652054; in the data active = max response below about -50%; inconclusive = no clear call, values can overlap the other calls
Target sequence (P35462 whole entry, looked up): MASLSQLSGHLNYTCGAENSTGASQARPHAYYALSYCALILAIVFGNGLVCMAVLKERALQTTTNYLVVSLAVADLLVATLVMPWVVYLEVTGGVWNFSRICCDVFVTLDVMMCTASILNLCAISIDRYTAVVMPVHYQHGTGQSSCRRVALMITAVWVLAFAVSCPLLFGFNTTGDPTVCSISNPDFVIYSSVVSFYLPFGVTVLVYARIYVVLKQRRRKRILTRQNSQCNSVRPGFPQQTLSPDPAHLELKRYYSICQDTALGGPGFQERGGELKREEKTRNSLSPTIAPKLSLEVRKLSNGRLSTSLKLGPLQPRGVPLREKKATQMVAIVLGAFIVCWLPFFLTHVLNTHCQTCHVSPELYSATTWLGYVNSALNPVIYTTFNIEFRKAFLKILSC
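Cells expressing the human receptor were seeded at 1500 cells/well, incubated overnight at 37 degrees C in 5% CO2, then exposed to library compounds with dopamine controls for 90 minutes at 37 degrees C before luminescent detection.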
DRD3 agonist: activates the human D3 dopamine receptor; P35462; D3R DiscoveRx beta-arrestin cells, luminescence, 90 min; max activation, %; 410,000 compounds, 0.58% hits; AID 652048; in the data active = max activation above about 30%
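Agonist-mode cell screen: cells plated at 1500/well and incubated overnight at 37 °C, then exposed to library compounds for 90 min at 37 °C. Detection reagent was added for 30–60 min at room temperature, and luminescence was read.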
D1 potentiator: human D1 dopamine receptor positive modulation; potentiation, % at 10 µM; AID 504651; 360,000 compounds, 0.036% hits; HEK293 TREx D1 cells, calcium flux, dopamine EC20 potentiation; P21728; in the data active = potentiation above about 30%
A number is an active result; - = inactive; ? = inconclusive; . = no result given.

SMILES	D1 ag	D1 antag	D3 antag	DRD3 agonist	D1 potentiator
Cc1noc(C)c1S(=O)(=O)NC(=O)C1(C)CCN1C(=O)Cc1ccc(Cl)cc1Cl (configuration not stated)	.	.	-	-	.
CC(=O)c1ccc(NC(=O)C[n+]2ccccc2)cc1	-	-31	-	-	-
CCc1ccccc1NC(=O)Cn1nc(CC)n2c(cc3sccc32)c1=O	-	-	.	-	-
O=C(CSc1nc2cc(C(=O)NC3CCCC3)ccc2c(=O)n1CC1CCCO1)c1cccc(Cl)c1 (configuration not stated)	-	-37	.	-	-
CCN(Cc1ccccc1)S(=O)(=O)c1ccc(OC)cc1	-	-34.4	-	-	-
COc1ccc(NC(=O)c2cc(C3CCCCN3C(=O)c3cccs3)on2)c(C)c1 (configuration not stated)	.	.	-	-	.
COc1ccc(C(C)=O)cc1COC(=O)c1c(C)noc1C	-	-43.7	-	-	-
Cc1ccccc1C(=O)Nc1ccc(OCc2cc(=O)n3cccc(C)c3n2)cc1	-	-	.	-	-
CSc1ccc(CN2CCC(C)(Oc3ccc(C(C)=O)cc3)C2)cc1 (configuration not stated)	.	.	-69	-	.
CCOC(=O)c1cccc(Nc2ccc3cc(S(=O)(=O)N4CCCCC4)ccc3n2)c1	-	-	.	-	-
CC(=O)c1c(C)[nH]c(C(=O)Nc2nc(-c3ccc(Cl)cc3)cs2)c1C	-	-32	-	-	-
COc1ccc(NC(=O)CN(c2ccccc2OC)S(C)(=O)=O)c(OC)c1	-	-	.	-	-
CC(C)NC(=O)N(C)C[C@H]1Oc2cc(C#Cc3ccc(F)cc3)ccc2S(=O)(=O)N([C@H](C)CO)C[C@H]1C	.	.	-	-	.
CCC1CN(C(=O)N2CCC(C(=O)NCc3cccc(C)c3)CC2)c2ccccc2O1 (configuration not stated)	-	-32	.	-	-
COc1ccc(Br)cc1S(=O)(=O)NCc1ccccn1	-	-	-	-	-
COC(=O)CCCn1cc(CN2CC(N3CCN(CCN(C)C)CC3)CS2(=O)=O)nn1 (configuration not stated)	.	.	-	-	.
Cc1cc(C)cc(CC(=O)N2CCC2(C)C(=O)NS(=O)(=O)c2ccc(C#N)cc2)c1 (configuration not stated)	.	.	-	70.4	.
CCOC(=O)c1ccc(NC(=O)CCc2nc(-c3ccc(C)cc3)no2)cc1	45	-	-	-	-
O=C(NNC(=O)c1cccnc1)Nc1ccc(Cl)c(Cl)c1	-	-	-	-	-
Cc1ccc(NC(=O)CN2C(=O)COc3ccc(S(=O)(=O)N4CCCCCC4)cc32)cc1C	-	-	.	-	-
COc1cccc(/C=N/Nc2ncnc(Cl)c2N)c1O	-	-	-	-	-
O=C(C[n+]1ccc2ccccc2c1)c1ccc2ccc3ccccc3c2c1	.	.	-78.0	-	.
COc1ccc(CNC(=O)C2CCN(S(=O)(=O)c3ccc(F)cc3)CC2)cc1	-	-	.	-	-
O=C1Nc2ccccc2C(=O)N(Cc2ccccc2)C1C(=O)NC1CC1 (configuration not stated)	.	.	-	-	.
OC(CNCc1ccccc1F)(c1ccc(F)cc1)c1ccc(F)cc1	-	-	-	-	-
SMILES	D1 ag	D1 antag	D3 antag	DRD3 agonist	D1 potentiator
Cc1cc(C)n(-c2ccc(N3CCOCC3)nn2)n1	-	-	-	-	-
COc1ccccc1NC(=O)CSc1nnc(-c2ccccn2)o1	-	-	-	32	.
Cn1cc(CN2CCCC(C(=O)Nc3cccc(-c4cc5ccccc5[nH]4)c3)C2)cn1 (configuration not stated)	-	-	-68	-	-
CC(C)(C)NCCOc1ccc(Br)cc1	-	-	-52	-	-
CN(C(=O)Cn1cnc2onc(-c3ccc(F)cc3)c2c1=O)c1ccccc1Cl	-	-	.	-	-
C=C(C)c1cccc(C(C)(C)NC(=O)N2CCN(c3ccc(OC)cc3)CC2)c1	-	-37	-	-	-
CCOc1cc(C2c3c(oc4ccccc4c3=O)C(=O)N2Cc2ccc3c(c2)OCO3)ccc1O (configuration not stated)	-	-	.	-	-
C/C=C(/C)C(=O)OC(C)(C)[C@@H]1Cc2c(ccc3ccc(=O)oc23)O1	-	-	-154	-	-
CCc1ccc(Nc2nnc(SCC(=O)N(C)C3CCS(=O)(=O)C3)s2)cc1 (configuration not stated)	-	-70	-	-	-
Cc1sc2nc(SCc3ccc(C(=O)O)cc3)n(Cc3ccco3)c(=O)c2c1C	-	-	-	83.9	-
C[C@H](NC(=O)c1ccccc1)C(=O)OCC(=O)Nc1ccc(Cl)cn1	.	.	-	-	.
CCc1ccc2occ(CC(=O)N(Cc3ccccc3)C3CCS(=O)(=O)C3)c2c1 (configuration not stated)	-	-	.	-	-
COC(=O)C(F)(Sc1c(C)n(C)n(-c2ccccc2)c1=O)C(F)(F)F (configuration not stated)	-	-	-60	-	-
CCC(CC)C(=O)Nc1cc(-c2cccc(C)c2)nn1-c1ccccc1	-	-	.	-	-
CSC1=N/C(=C\c2ccccc2)C(=O)N1C	.	.	-	-	.
CCSC1=N/C(=C\c2cccnc2)C(=O)N1c1ccccc1	-	-68	-	-	-
Cc1ccc(CNC(=O)CSc2nc3ccsc3c(=O)n2-c2ccc(C(=O)O)cc2)cc1	-	-	.	-	-
Cc1nc(C)c(CCNS(=O)(=O)c2ccc(C)c(C)c2)s1	-	-	.	-	-
O=C(CCCCn1c(=O)c2ccccc2n(CC(=O)Nc2cccc(F)c2)c1=O)NCCc1ccccc1	-	-	.	-	-
CCC(=O)Nc1cccc(C(=O)OCC(=O)c2ccccc2Cl)c1	-	-37	-	-	-
Cc1ccc(C(=O)C[n+]2cccc(C(N)=O)c2)cc1	-	-	-	-	-
CC(=O)Nc1cccc(NC(=O)CCn2c(=O)sc3ccccc32)c1	-	-90.2	-	-	-
Cc1ccc(CCNC(=O)c2cc3cc4cc(C)ccc4nc3s2)cc1	-	-	.	-	-
Cn1c(C(=O)NCc2cccc(F)c2)cc2cc(S(=O)(=O)N3CCCCC3)ccc21	-	-54	.	-	-
Cc1c(Cl)cccc1-n1ncc(C(=O)NC2CCCCC2)c1C1CCN(C(=O)OC(C)(C)C)CC1	-	-	.	-	-
COCCCN1C(=O)C(CC(=O)NC2CCCC2)CC(C(=O)N2CCOCC2)=C1C (configuration not stated)	.	.	-	-	.
COc1ccc(C2CC(c3ccc4ccccc4c3)=NN2C(=O)CN2C(=O)CCC2=O)cc1 (configuration not stated)	-	-30	-	-	-
N#CCCCCn1c(-c2cncs2)nc2ccccc21	-	-	-56	-	-
CNc1nc2c(c(=O)n(C)c(=O)n2C)n1CC(O)COc1ccc(OC)cc1 (configuration not stated)	-	-	.	-	-
COc1cccc(-n2c(SC)nnc2-c2cnccn2)c1	-	-45	-	-	-
